In PubChem BioAssay (NCATS):
Values joined by “and” are separate entries in the source; they are usually repeats but may differ in a detail not shown here. Equal values may be shown once. Inconclusive results are not listed. Active and inactive are the calls of the source. The call rests on the fitted dose curve; in most records, active means well fitted curve in the direction sought with a large enough effect; inconclusive means small, poorly fitted or top-dose-only effect, or another doubt; inactive means no such curve, though single readings can be large or run the other way.

Test: qHTS Assay for Identifying Gametocytocidal Compounds (AID 743244);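 on max response: actives lower the fluorescent signal which means gametocytes are killed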
Details: P. falciparum 3D7 stage III-V gametocytes, alamarBlue, 72 h; max response: hits give low values
Text: Malaria cases and deaths have dropped 50% in 29 countries since 2000 due to the combined effects of long-lasting insecticidal bednets, indoor residual spraying, and artemisinin-based combination therapies (ACTs). This success has raised hopes for malaria eradication and consequently stimulated interest in developing new reagents that block gametocyte transmission such as novel and safe gametocytocidal drugs. However, previous drug development efforts have focused primarily on the asexual parasites that cause symptoms, but not malaria transmission. Consequently, patients can remain infectious for weeks after the clearance of asexual parasites and clinical symptoms. To be transmitted from person to person via a mosquito, the parasites must switch from asexual to sexual development and produce male and female gametocytes. Malaria gametocytes consist of five stages (I, II, III, IV and V). The late stage gametocytes (III, IV and V) are difficult to be cultured in vitro and the long lifespan of mature gametocytes allows them being transmitted from host to mosquitoes unless they are completely eliminated by gametocytocidal agents. To identify gametocytocidal compounds which are capable of killing late stage P. falciparum gametocytes, a high throughput gametocyte viability assay was employed. This assay uses oxidoreduction indicator, alamarBlue, as a general measure of metabolic activity of gametocytes. Within live cells, the nonfluorescent resazurin is reduced to resorufin, a bright red fluorescence dye. Fluorescence decreases upon treatment of gametocytocidal compounds. P. falciparum gametocyte (3D7 strain) was used in this study.
The 1536-well gametocycidal viability assay was based on the previous method of Tanaka et al. Stage III-V gametocytes were tested against three compound libraries, including 4265 compounds from NCGC pharmaceutical collection, 400 from Malaria Box library, and 550 from an internal collection of kinase inhibitors. Briefly, 2.5 ul/well incomplete medium was dispensed into each well of 1,536-well plates using the Multidrop Combi followed by 23 nl compound transferring using the NX-TR Pintool (WAKO Scientific Solutions, San Diego, CA). Then, 2.5 ul/well of gametocytes was dispensed with a seeding density of 20,000 cells/well using the Multidrop Combi. The assay plates were incubated for 72 h at 37C with 5% CO2. After addition of 5 ul/well of 2X AlamarBlue dye (Life Technologies, cat. no. DAL1100), the plates were incubated for 24 h at 37C with 5% CO2 and then were read in a fluorescence detection mode (Ex = 525 nm, Em = 598 nm) on a ViewLux plate reader (PerkinElmer).
On the % scale 0 is the no-effect control and ±100 the full control effect; potency means the concentration at half of the fitted maximal effect.

Compound	Potency	max response
Clc1ccccc1C(c1ccccc1)(c1ccccc1)n1ccnc1	2.51 µM (active) and 2.09 µM (active)	
O=C1Cc2cc(CCN3CCN(c4nsc5ccccc45)CC3)c(Cl)cc2N1		-0.117% (inactive) and 9.6% (inactive)
CCCNCC(O)COc1ccccc1C(=O)CCc1ccccc1 (stereo not given)	3.16 µM (active) and 1.78 µM (active)	
CC1COc2c(N3CCN(C)CC3)c(F)cc3c(=O)c(C(=O)O)cn1c23 (stereo not given)		18.2% (inactive) and 27.4% (inactive)
CC1(CN2CCC(n3c(=O)[nH]c4ccccc43)CC2)OCc2ccccc2-n2cccc21 (stereo not given)		-18.7% (inactive) and -2.64% (inactive)
CCN1CCCC1CNC(=O)c1cc(S(=O)(=O)CC)c(N)cc1OC (stereo not given)		-5.68% (inactive) and 24.9% (inactive)
CC12CC3CC(C)(C1)CC(N)(C3)C2		12.5% (inactive)
Cc1ccc(-c2cc(C(F)(F)F)nn2-c2ccc(S(N)(=O)=O)cc2)cc1		2.3% (inactive) and -2.23% (inactive)
COc1cc2nc(N3CCN(C(=O)C4COc5ccccc5O4)CC3)nc(N)c2cc1OC (stereo not given)		2.28% (inactive)
CS(=O)(=O)CCNCc1ccc(-c2ccc3ncnc(Nc4ccc(OCc5cccc(F)c5)c(Cl)c4)c3c2)o1		-3.58% (inactive) and 12% (inactive)
C[C@@H]1CC(=O)NN=C1c1ccc(NN=C(C#N)C#N)cc1		16.6% (inactive)
CC(=O)OCC(CCn1cnc2cnc(N)nc21)COC(C)=O		13.8% (inactive)
CC(C)(Oc1ccc(C2CC2(Cl)Cl)cc1)C(=O)O (stereo not given)		2.49% (inactive) and 6.24% (inactive)
Cn1c(=O)c2[nH]cnc2n(C)c1=O		2.17% (inactive) and 13.8% (inactive)
N[C@@H](Cc1c[nH]c2ccc(O)cc12)C(=O)O		-0.101% (inactive) and -5.53% (inactive)
CCOC(=O)c1ncn2c1CN(C)C(=O)c1cc(F)ccc1-2		2.86% (inactive) and 37.5% (inactive)
COc1ccccc1OCCNCC(O)COc1cccc2[nH]c3ccccc3c12 (stereo not given)		6.87% (inactive) and 32.1% (inactive)
NCCCCCC(=O)O		-0.169% (inactive) and -6.11% (inactive)
C[C@H]1c2cccc(O)c2C(O)=C2C(=O)[C@]3(O)C(O)=C(C(N)=O)C(=O)[C@@H](N(C)C)[C@@H]3[C@@H](O)[C@@H]21		18.1% (inactive)
COc1ccc(C2CNC(=O)C2)cc1OC1CCCC1 (stereo not given)		8.29% (inactive) and 32.6% (inactive)

Compound	Potency	max response
CC(C)NCC(O)c1ccc(O)c(O)c1 (stereo not given)		-2.95% (inactive)
Cn1ccc2cc3c(cc21)CCN3C(=O)Nc1cccnc1		16% (inactive) and 23.5% (inactive)
CCC1(C)CC(=O)NC1=O (stereo not given)		19% (inactive) and 33% (inactive)
CN(Cc1cnc2nc(N)nc(N)c2n1)c1ccc(C(=O)N[C@@H](CCC(=O)O)C(=O)O)cc1		-2.41% (inactive) and 9.8% (inactive)
Nc1ccn([C@H]2CC[C@@H](CO)O2)c(=O)n1		-9.19% (inactive) and 7.53% (inactive)
C[C@](N)(Cc1ccc(O)c(O)c1)C(=O)O		9.51% (inactive)
CC[C@@]1(O)C(=O)OCc2c1cc1n(c2=O)Cc2cc3c(CN(C)C)c(O)ccc3nc2-1		27.1% (inactive) and 13.5% (inactive)
CN1CCN(C2=Nc3cc(Cl)ccc3Nc3ccccc32)CC1		-2.07% (inactive) and 20.9% (inactive)
Nc1c2c(nc3ccccc13)CCCC2	8.91 µM (active)	
O=C(c1ccc(F)cc1)C1CCN(CCn2c(=O)[nH]c3ccccc3c2=O)CC1		7.32% (inactive) and -5.52% (inactive)
CCOC(=O)C(C)(C)Oc1ccc(Cl)cc1		9.62% (inactive) and 0.495% (inactive)
Cn1c(=O)c2c(ncn2C)n(C)c1=O		-4.77% (inactive) and 11.8% (inactive)
CN(CCOc1ccc(NS(C)(=O)=O)cc1)CCc1ccc(NS(C)(=O)=O)cc1		1.01% (inactive)
CN(C)CCC=C1c2ccccc2C=Cc2ccccc21	10 µM (active)	
CC(C)(C)C(=O)Oc1ccc(S(=O)(=O)Nc2ccccc2C(=O)NCC(=O)O)cc1		3.13% (inactive)
COc1ccc2c(c1)c(CC(=O)O)c(C)n2C(=O)c1ccc(Cl)cc1		2.39% (inactive) and 17.2% (inactive)
Fc1ccc([C@@H]2CCNC[C@H]2COc2ccc3c(c2)OCO3)cc1	12.6 µM (active) and 1.12 µM (active)	
Cc1cc(C(C)(C)C)c(O)c(C)c1CC1=NCCN1		-1.21% (inactive) and 27.5% (inactive)
CC[N+](CC)(CC)CCOc1cccc(OCC[N+](CC)(CC)CC)c1OCC[N+](CC)(CC)CC		4.54% (inactive) and -6.53% (inactive)
NC12CC3CC(CC(C3)C1)C2		-8.46% (inactive)
